This note sets out measurements from PubChem BioAssay (NCI).

Among the test systems are SK-MEL-2 melanoma; EKVX NSCLC; SN12C renal; UO-31 renal; TK-10 renal; ACHN renal; CAKI-1 renal; CCRF-CEM leukemia; MOLT-4 leukemia; SR leukemia; RPMI-8226 leukemia; OVCAR-8 ovarian; OVCAR-5 ovarian; OVCAR-4 ovarian; SK-OV-3 ovarian; IGROV1 ovarian; OVCAR-3 ovarian; HS 578T breast; NCI/ADR-RES ovarian; A498 renal.
Assay in all cases: NCI-60 one-dose screen, 48 h (100 = growth as untreated, 0 = no growth, -100 = all killed)
Conditions in all cases: 10 µM unless noted

About 83,000 compounds went through this panel and 20% of them were active in at least one assay; those are over-represented in the sample as a whole.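 A percent growth of 40 corresponds to 60% growth inhibition; 0 means no net growth; -100 means all cells died. Active threshold: below 10.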 Values without a mark were called inactive. Active and inactive are the calls of the source.

Consider `CC[C@]1(O)C[C@H]2CN(CCc3c([nH]c4ccccc34)C(C(=O)OC)(c3cc4c(cc3OC)N(C)[C@H]3[C@@](O)(C(=O)OC)[C@H](OC(C)=O)[C@]5(CC)[C@@H]6C[C@@H]6CN6CC[C@]43[C@@H]65)C2)C1` (some centres not stated), for which the growth is 45.5% with SK-MEL-2 melanoma; 35.2% in the test with EKVX NSCLC; 22.2% in the test with SN12C renal; 9.66% (active) with UO-31 renal; 52.7% in the test on TK-10 renal; 5.92% (active) in the test on ACHN renal. Further, the growth is -13.2% (active) in the test on CAKI-1 renal; 4.35% (active) in the test with CCRF-CEM leukemia; 3.74% (active) in the test with MOLT-4 leukemia; -20.5% (active) in the test with SR leukemia; 42.1% in the test on RPMI-8226 leukemia; 19.4% in the test on OVCAR-8 ovarian. In addition, the growth with OVCAR-5 ovarian was 6.6% (active); in the test with OVCAR-4 ovarian, 29.1%; in the test on SK-OV-3 ovarian it was -11.9% (active); in the test on IGROV1 ovarian, 9.14% (active); in the test with OVCAR-3 ovarian it was 5.03% (active); in the test on HS 578T breast, 43.9%. Also, the growth with NCI/ADR-RES ovarian was -3.99% (active).
Consider `CCSCC1CC(O)(c2ccccc2)C(c2ccccc2)C(c2ccc(F)cc2)O1` (configuration not stated), for which the growth is -0.854% (active) with SK-MEL-2 melanoma; 0.894% (active) in the test with EKVX NSCLC; -22.9% (active) in the test on SN12C renal; -0.34% (active) with UO-31 renal; -15.4% (active) in the test with TK-10 renal; -14.3% (active) in the test on ACHN renal. Further, the growth with CAKI-1 renal was -13.5% (active); in the test with CCRF-CEM leukemia it was 2.04% (active); in the test on MOLT-4 leukemia, -48.2% (active); in the test with SR leukemia, 1.33% (active); in the test on RPMI-8226 leukemia, -16.1% (active); with OVCAR-8 ovarian, 1.93% (active). In addition, the growth with OVCAR-4 ovarian is -9.01% (active); with SK-OV-3 ovarian it was 6.98% (active); with IGROV1 ovarian, 11.2%; in the test with HS 578T breast, -35.3% (active); with NCI/ADR-RES ovarian, -24.8% (active).
Turning to `COc1cc(/C=C\c2cc(/C=C\c3ccc(O)c(OC)c3)n(C(=O)Nc3ccc(C(F)(F)F)cc3)n2)ccc1O`, the growth in the test on SK-MEL-2 melanoma is 84.5%; with EKVX NSCLC, 61.3%; with SN12C renal it was 36.9%; with UO-31 renal, 42.9%; with TK-10 renal, 77.7%; with ACHN renal, 65.8%. The growth was 55% in the test with CAKI-1 renal; 3.42% (active) in the test with CCRF-CEM leukemia; 11.1% in the test on MOLT-4 leukemia; 13.2% with SR leukemia; -0.214% (active) in the test with RPMI-8226 leukemia; 0.433% (active) in the test with OVCAR-8 ovarian. Further, the growth in the test with OVCAR-5 ovarian is 115%; in the test with OVCAR-4 ovarian, 76.7%; with SK-OV-3 ovarian it was 66.1%; with IGROV1 ovarian it was 42.8%; in the test on OVCAR-3 ovarian, 13.8%; with HS 578T breast, 51.9%. In addition, the growth in the test with NCI/ADR-RES ovarian is 51.7%.
`C[N+](C)(C)CC(=O)N/N=C\c1ccco1`: the growth in the test on SK-MEL-2 melanoma was 111%; in the test on EKVX NSCLC it was 103%; in the test with SN12C renal, 106%; in the test with UO-31 renal it was 82.8%; in the test with TK-10 renal, 95.2%; in the test with ACHN renal, 107%. The growth with CAKI-1 renal is 98%; in the test with CCRF-CEM leukemia it was 100%; in the test on MOLT-4 leukemia, 102%; in the test with SR leukemia, 81.2%; with RPMI-8226 leukemia it was 103%; with OVCAR-8 ovarian, 102%. Besides, the growth in the test with OVCAR-5 ovarian was 97%; with SK-OV-3 ovarian it was 103%; in the test with IGROV1 ovarian, 104%; with OVCAR-3 ovarian, 114%; in the test on HS 578T breast, 99.4%; with NCI/ADR-RES ovarian, 111%.
Take `Cc1ccc(Nc2cc(Cl)c([N+](=O)[O-])cc2[N+](=O)[O-])cc1`: the growth was 28.3% with SK-MEL-2 melanoma; 102% with EKVX NSCLC; 24.6% in the test with SN12C renal; 77.7% in the test on UO-31 renal; 15.5% with TK-10 renal; 26% in the test with ACHN renal. Further, the growth with CAKI-1 renal is 32.8%; with A498 renal, 92.3%; with MOLT-4 leukemia, 10.3%; in the test with SR leukemia it was 4.96% (active); in the test on OVCAR-8 ovarian it was 26.8%; in the test on OVCAR-5 ovarian it was 46.3%. The growth with SK-OV-3 ovarian was 83.5%; with OVCAR-3 ovarian, 0.375% (active); with HS 578T breast, 92.1%; in the test on NCI/ADR-RES ovarian, 26.5%.
Turning to `CCOC(=O)N1C2CCC(C2)N1C(=O)OCC`, the growth was 99% in the test with SK-MEL-2 melanoma; 113% in the test with EKVX NSCLC; 105% in the test on SN12C renal; 95.6% in the test on UO-31 renal; 94.7% in the test with TK-10 renal; 106% in the test on ACHN renal. The growth with CAKI-1 renal was 106%; in the test on CCRF-CEM leukemia, 100%; in the test with MOLT-4 leukemia it was 93%; in the test with SR leukemia it was 101%; in the test with RPMI-8226 leukemia it was 101%; in the test on OVCAR-8 ovarian, 101%. Moreover, the growth is 100% in the test with OVCAR-5 ovarian; 95.3% in the test with OVCAR-4 ovarian; 104% in the test on SK-OV-3 ovarian; 108% in the test with IGROV1 ovarian; 113% in the test on OVCAR-3 ovarian; 111% with HS 578T breast. Besides, the growth in the test on NCI/ADR-RES ovarian was 108%.
On to `COc1cc(CN2CCC(N3CCCC3=O)c3ccccc32)cc(OC)c1OC` (configuration not stated), for which the growth with SK-MEL-2 melanoma was 89.8%; in the test with EKVX NSCLC, 66.1%; in the test on SN12C renal, 79.7%; with UO-31 renal, 56%; in the test on TK-10 renal, 86.3%; in the test with ACHN renal, 91.3%. The growth was 70.7% in the test on CAKI-1 renal; 63.6% in the test with A498 renal; 59.1% in the test on SR leukemia; 84.2% in the test with OVCAR-8 ovarian; 103% in the test with OVCAR-5 ovarian; 41.3% with OVCAR-4 ovarian. Also, the growth with SK-OV-3 ovarian is 100%; with IGROV1 ovarian, 90.5%; in the test with HS 578T breast, 88.3%.
Take `Oc1ccc(-c2nnc3c4[nH]ccc4ncn23)cc1`: the growth was 113% in the test with SK-MEL-2 melanoma; 93.6% in the test with EKVX NSCLC; 95.2% with SN12C renal; 76.3% in the test on UO-31 renal; 92.3% in the test on TK-10 renal; 87.9% with ACHN renal. The growth in the test with CAKI-1 renal was 84.7%; in the test on CCRF-CEM leukemia it was 108%; with MOLT-4 leukemia, 93.3%; in the test with SR leukemia, 82.4%; in the test with RPMI-8226 leukemia, 97.7%; with OVCAR-8 ovarian, 99.6%. For the same molecule, the growth is 113% in the test with OVCAR-5 ovarian; 102% with OVCAR-4 ovarian; 99.7% in the test with SK-OV-3 ovarian; 107% in the test with OVCAR-3 ovarian; 95% in the test on HS 578T breast.
For the molecule `O=C1OCC2=C1C(c1ccccc1)c1cc3c(cc1N2CCO)CCC3` (configuration not stated), the growth is 17.1% with SK-MEL-2 melanoma; 22.7% with EKVX NSCLC; 23.2% in the test with SN12C renal; 38.1% with UO-31 renal; 54.5% in the test with TK-10 renal; 29.7% with ACHN renal. For the same molecule, the growth is 26.7% with CAKI-1 renal; -21.5% (active) in the test on A498 renal; 23.9% in the test with RPMI-8226 leukemia; 36.5% with OVCAR-8 ovarian; 26.1% with OVCAR-5 ovarian; 30% in the test on OVCAR-4 ovarian. In addition, the growth was -20.7% (active) in the test with SK-OV-3 ovarian; 12.4% with IGROV1 ovarian; -21.6% (active) with OVCAR-3 ovarian; 3.94% (active) in the test with HS 578T breast; -70.4% (active) with NCI/ADR-RES ovarian.
